Screens from PubChem BioAssay.
Cardio protect: cardioprotection against H2O2-induced cell death, primary screen, uHTS, H9c2 cells, ATPLite luminescence. H9c2 cardiomyocytes, H2O2 injury protection, 2 h. protection from H2O2 cell death, % at 20 µM. hit rate 0.63% among 360,000. AID 588492, 2011;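 active = compounds giving at least 50% protection of heart cells from peroxide-induced death in the single-dose screen, raw or plate-pattern-corrected value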
NadD inh: inhibitors of S. aureus NadD, primary screen, biochemical, colorimetric, uHTS; Nicotinate-nucleotide adenylyltransferase NadD (Staphylococcus aureus N315); purified NadD enzyme, colorimetric absorbance read-out; inhibition, % at 20 µM; hit rate 0.78% among 360,000; in the data active = inhibition above about 26%
TAG inh: inhibitors of triacylglycerol accumulation, primary screen, cell-based, uHTS, fluorescence, H9c2; inhibition, % at 12.5 µM; H9c2 cells, Nile Red lipid (TAG) fluorescence; cells loaded with 200 µM oleic acid; hit rate 0.66% among 230,000;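 active = pattern-corrected inhibition of lipid staining of at least 50% with the nuclear-stain viability signal not falling by more than 50%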
A3A deaminase: APOBEC3A ssDNA deaminase inhibitors, primary screen, selectivity assay for APOBEC3G inhibitor project, biochemical, FAM/TAMRA oligo cleavage fluorescence; DNA dC->dU-editing enzyme APOBEC-3A (Homo sapiens), P31941; recombinant A3A, FAM/TAMRA ssDNA deamination fluorescence; inhibition, % at 20 µM; hit rate 0.41% among 330,000; AID 493011, 2011;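 active = at least 40% inhibition at 20 µM here, with at most 30% in a related deaminase screen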
Target sequence (P31941 whole entry, looked up): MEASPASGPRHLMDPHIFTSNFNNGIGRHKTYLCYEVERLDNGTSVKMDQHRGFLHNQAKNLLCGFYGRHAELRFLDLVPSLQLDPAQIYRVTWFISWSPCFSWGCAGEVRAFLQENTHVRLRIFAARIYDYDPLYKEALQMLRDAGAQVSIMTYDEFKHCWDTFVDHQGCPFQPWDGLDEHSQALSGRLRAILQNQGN
PfGluPho inh: PfG6PD enzyme inhibitors, primary screen, biochemical, fluorescence intensity, uHTS | glucose-6-phosphate dehydrogenase-6-phosphogluconolactonase (Plasmodium falciparum 3D7) | PfGluPho enzyme, NADPH resazurin-diaphorase fluorescence | inhibition, % at 20 µM | hit rate 0.78% among 350,000 | AID 504690, 2011;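 active = inhibition reaching at least a set limit at 20 µM in the primary screen, cut at about 59% in these data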
APOBEC3G inh: APOBEC3G DNA deaminase inhibitors, primary screen, biochemical, fluorescence, single-stranded DNA substrate, uHTS | DNA dC->dU-editing enzyme APOBEC-3G (Homo sapiens), Q9HC16 | recombinant A3G, ssDNA deamination FAM/TAMRA fluorescence | inhibition, % at 20 µM | hit rate 0.28% among 330,000 | AID 493012, 2011;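 active = inhibition of at least 40% at 20 µM, with no more than 30% in the related APOBEC3A deaminase screen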
Target sequence (Q9HC16 whole entry, looked up): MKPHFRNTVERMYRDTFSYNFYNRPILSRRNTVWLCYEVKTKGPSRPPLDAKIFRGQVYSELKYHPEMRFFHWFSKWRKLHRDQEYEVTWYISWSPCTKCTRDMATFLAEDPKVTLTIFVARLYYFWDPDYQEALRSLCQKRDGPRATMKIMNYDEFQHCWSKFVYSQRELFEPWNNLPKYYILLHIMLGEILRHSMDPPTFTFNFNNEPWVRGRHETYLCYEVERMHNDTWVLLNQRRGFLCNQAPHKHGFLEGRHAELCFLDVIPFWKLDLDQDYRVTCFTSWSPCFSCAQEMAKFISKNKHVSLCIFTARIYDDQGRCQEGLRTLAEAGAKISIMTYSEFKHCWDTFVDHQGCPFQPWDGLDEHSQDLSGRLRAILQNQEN
NadD conf: inhibitors of S. aureus NadD, confirmation, biochemical, colorimetric, single concentration. shares compounds with NadD inh. purified S. aureus NadD, colorimetric enzyme assay. inhibition, % at 20 µM. hit rate 13% among 2,000; in the data active = inhibition mostly above about 42%, no sharp cut-off; inactive = mostly below about 42%
Large screens that a line does not name were inactive (follow-up assays come after a bar, where shown). Compounds with a hit are over-represented: about 2.9% of the library has one in this group of screens.

CCc1ccc(C2=NNC(=Nc3cccc(S(=O)(=O)N(C)C)c3)SC2)cc1	NadD inh 34 | NadD conf inactive
O=C(/C=C/c1ccco1)NC(=S)Nc1ccc(O)c(-c2nc3ccccc3s2)c1	NadD inh 47 (no result: TAG inh) | NadD conf inactive
O=C(NC(=O)c1ccccc1)Nc1ccc(Cl)cn1	none
C=CCn1c(SCC(=O)NCc2ccccc2)nnc1-c1ccccc1O	none (no result: TAG inh)
Cc1csc2nc(COC(=O)CNC(=O)c3ccc(Cl)cc3)cc(=O)n12	none
COc1ccc(Nc2nnc(SC(C(=O)Nc3cc(C)ccc3C)c3ccccc3)s2)cc1 (stereo unspecified)	none
Cc1ccc(NC(=O)CC2S/C(=N/N=C/C=C/c3ccccc3)NC2=O)cc1Cl (stereo unspecified)	NadD inh 32.3 (no result: TAG inh) | NadD conf inactive
CCOc1ccc(CCN2C(=S)N([C@@H](Cc3ccc(O)cc3)CN3CCC[C@@H]3CN3C(=S)NC[C@@H]3Cc3ccccc3)C[C@@H]2Cc2ccc(O)cc2)cc1	NadD inh 45.1 (no result: TAG inh, A3A deaminase, PfGluPho inh, APOBEC3G inh) | NadD conf inactive
Cc1cc[n+]2cc(-c3cccc([N+](=O)[O-])c3)c(-c3cccc([N+](=O)[O-])c3)cc2c1	NadD inh 32 (no result: TAG inh) | NadD conf inactive
COc1ccc(-c2cc3c(=O)n(CC(=O)Nc4ccc(Cl)cc4)nc(C)n3n2)cc1	none (no result: TAG inh)
COc1ccc(C(CC(=O)N2CCCC2)c2c(OC)cc(OC)c3ccc(=O)oc23)cc1 (stereo unspecified)	none
CCOc1ccc(CCN2C(=S)N([C@@H](CC(C)C)CN3CCCC3CN3C(=S)NC[C@@H]3Cc3ccc(O)cc3)C[C@@H]2Cc2ccc(O)cc2)cc1 (stereo partly specified)	NadD inh 37.3 (no result: A3A deaminase, APOBEC3G inh) | NadD conf inactive
CCOC(=O)c1sc(NC(=O)c2cc3n(n2)C(C(F)(F)F)CC(c2cccs2)N3)c(C(=O)OCC)c1C (stereo unspecified)	NadD inh 30 | NadD conf inactive
COC(=O)C1CCN(C(=O)c2cc(-c3ccco3)nc3ccccc23)CC1	NadD inh 32 | NadD conf 56
O=C(O)c1cnn(-c2nc(-c3ccc(Br)cc3)cs2)c1C(F)(F)F	none (no result: TAG inh)
N#CCC(=O)NNC(=S)NC(=O)C(c1ccccc1)c1ccccc1	none
CCC(C)c1ccc(C2C3=C(Nc4nc(N)[nH]c(=O)c42)c2ccccc2C3=O)cc1 (stereo unspecified)	NadD inh 37 | NadD conf inactive
Cc1nc(SCc2nc3cc(Cl)c(F)cc3[nH]2)c2oc3ccccc3c2n1	NadD inh 37 | NadD conf inactive
CCNc1ccc(Br)cc(C(=O)/C=C/c2ccc(Cl)cc2)c1=O	NadD inh 44 (no result: TAG inh) | NadD conf inactive
COc1cc(C2C(C#N)=C(N)N(Nc3ccccc3)C3=C2C(=O)CC(C)(C)C3)ccc1OCc1cccc(F)c1 (stereo unspecified)	NadD inh 31 (no result: TAG inh) | NadD conf inactive
CCN(CC)c1ccc(S(=O)(=O)Nc2cc(Cl)ccc2Cl)cc1NC(=S)NC(=O)C1CCCC1	NadD inh 31 (no result: TAG inh) | NadD conf inactive
Cc1ccsc1/C=N/NC(=O)CNC(=O)c1cccc([N+](=O)[O-])c1C	none
COc1ccc(-c2nc(NC(=O)C3=NN(c4cccc(C)c4)C(=O)CC3)sc2C)cc1	NadD inh 31 | NadD conf inactive
Cc1cc(/C=C2/C(=N)N3C(c4ccccc4)=CSC3=NC2=O)c(C)n1-c1ccc(Cl)cc1	none (no result: A3A deaminase, APOBEC3G inh)
C#CCOCCOCCOCCNc1nc(N2CCN(C(=O)CCCCCCCCCCNC(=O)[C@@H](CCSC)n3cc(CCO)nn3)CC2)nc(N2CCN(C(=O)CCCCCCCCCCNC(=O)[C@H](CCC(=O)O)n3cc(CCCCCN)nn3)CC2)n1	NadD inh 41 | NadD conf 48
O=C(c1cc2sccc2n1Cc1ccc(F)cc1)N1CCN(c2nc3ccccc3s2)CC1	NadD inh 54.5 | NadD conf inactive
CCOC(=O)COc1nc2c(c(-c3ccco3)c1C#N)CCc1ccccc1-2	none
COc1ccccc1NC(=O)c1c(Nc2ccccc2C)sc(C(=O)Nc2cccc(Cl)c2)c1N	NadD inh 35 (no result: TAG inh) | NadD conf 47
CC(=O)c1ccc(CCCCc2ccc(C(C)=O)cc2)cc1	none (no result: A3A deaminase, APOBEC3G inh)
FC(F)(F)c1ccc(N=Cc2sc(N3CCOCC3)nc2-c2ccccc2)cc1	none
O=C(O)c1ccc(CSc2nnnn2-c2ccc(F)cc2)cc1	none (no result: TAG inh)
COc1cc(/C=C2\SC(=O)N(Cc3ccc(Cl)cc3)C2=O)cc([N+](=O)[O-])c1O	NadD inh 37 (no result: TAG inh, A3A deaminase, APOBEC3G inh) | NadD conf inactive
CCCN(CCC)CCNC(=O)C1(O)c2ccccc2NC(=O)N1c1cccc(OC)c1 (stereo unspecified)	none (no result: TAG inh)
CC(=O)N(CCC(c1ccccc1)c1ccco1)Cc1cccs1 (stereo unspecified)	none
CCCCSc1nc(N)nc2c1ncn2C1OC(CO)C(O)C1O (stereo unspecified)	none (no result: A3A deaminase, APOBEC3G inh)
COc1ccc(C2=NN(C(=O)COC(=O)c3ccc(NC(=O)CC#N)cc3)C(c3ccco3)C2)cc1 (stereo unspecified)	NadD inh 37.3 | NadD conf inactive
Nc1nnc(SCC(=O)Nc2ccc(N3CCOCC3)c(Cl)c2)s1	none
O=c1[nH]c(=S)[nH]c2sccc12	none
CSc1ccccc1OC1CCN(Cc2ccccc2)CC1	none (no result: TAG inh)
Cn1c(N)c(C(=O)COC(=O)c2cc(C3CC3)nc3ccccc23)c(=O)n(Cc2ccccc2)c1=O	NadD inh 43 | NadD conf inactive
COc1ccc(NS(=O)(=O)c2cc(NC(=O)C3CC3)ccc2N2CCCCC2)cc1	none
O=C(NCCCN1CCOCC1)/C(=C/c1ccco1)NC(=O)c1ccccc1	none (no result: TAG inh)
CCOc1cc(C2C3=C(CC(C)(C)CC3=O)N(CCCOC)C3=C2C(=O)CC(C)(C)C3)ccc1OC	none (no result: TAG inh)
COc1ccc(-c2csc(NC(=O)c3ccccc3NS(=O)(=O)c3ccc(C)cc3)n2)cc1	NadD inh 41.5 (no result: TAG inh) | NadD conf 50.7
